Laboratory results: publication PMC7862700, “An all-to-all approach to the identification of sequence-specific readers for epigenetic DNA modifications on cytosine”

Experiments:
Assay in all cases: DAPPL (digital affinity profiling via proximity ligation, sequencing); 10 mM Tris-HCl pH 7.5, 50 mM NaCl, 1 mM DTT, 4% glycerol, room temperature, 30 min; GST-TFs on glutathione beads, 16-mer random dsDNA library, 0.1% formaldehyde crosslink after washing; high values mean tight binding
Settings in all cases: protein: recombinant; tags: N-terminal GST; dsDNA, one strand shown
FLI1 = target: T1, FLI1 (Homo sapiens, UniProt Q01543 1-452)
T1 sequence: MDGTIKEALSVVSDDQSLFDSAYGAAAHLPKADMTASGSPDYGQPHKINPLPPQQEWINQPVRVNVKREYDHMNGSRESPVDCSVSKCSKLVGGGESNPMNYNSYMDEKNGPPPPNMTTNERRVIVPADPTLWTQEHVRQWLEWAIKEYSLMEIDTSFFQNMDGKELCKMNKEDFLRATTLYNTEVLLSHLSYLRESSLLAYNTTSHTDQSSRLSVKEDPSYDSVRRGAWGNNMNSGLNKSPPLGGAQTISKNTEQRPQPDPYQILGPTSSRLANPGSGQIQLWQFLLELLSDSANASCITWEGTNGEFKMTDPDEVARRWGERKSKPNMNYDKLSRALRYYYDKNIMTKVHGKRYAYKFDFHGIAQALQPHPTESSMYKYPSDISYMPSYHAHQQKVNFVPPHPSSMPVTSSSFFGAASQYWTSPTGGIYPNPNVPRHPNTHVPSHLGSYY
Summary of the method: (§1)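 In yeast, human transcription factors were expressed with a GST fusion, then pulled down on glutathione beads and given DNA barcodes. Pooled with a tag-only sample, they were exposed to 200 nmole of a 16-mer random double-stranded DNA library (Tris/NaCl/DTT/glycerol buffer, room temperature, 30 min), washed, crosslinked with 0.1% formaldehyde, proximity-ligated using BsaI/T4 ligase for 1 h at 37 °C, PCR-amplified and read on an Illumina NextSeq500. Each hexamer's frequency of reads for a factor, divided by the matching frequency for the tag-only sample, gives the binding signal.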

ELF1 = ELF1 (Homo sapiens, UniProt P32519 1-619)
Summary of the method: as §1

ETV7 = target: T2, ETV7 (Homo sapiens, UniProt Q9Y603 1-341)
T2 sequence: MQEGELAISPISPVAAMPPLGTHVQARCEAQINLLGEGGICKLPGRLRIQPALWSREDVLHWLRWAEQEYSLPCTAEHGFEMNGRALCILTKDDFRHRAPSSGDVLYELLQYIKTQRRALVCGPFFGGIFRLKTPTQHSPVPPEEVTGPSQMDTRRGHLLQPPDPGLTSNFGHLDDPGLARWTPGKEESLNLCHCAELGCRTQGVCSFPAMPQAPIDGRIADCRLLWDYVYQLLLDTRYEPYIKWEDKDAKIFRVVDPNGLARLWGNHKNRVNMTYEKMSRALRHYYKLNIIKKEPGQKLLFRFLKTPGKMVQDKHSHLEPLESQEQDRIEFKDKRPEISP
Summary of the method: as §1

ETV3 = target: T3, ETV3 (Homo sapiens, UniProt P41162-2 1-143)
T3 sequence: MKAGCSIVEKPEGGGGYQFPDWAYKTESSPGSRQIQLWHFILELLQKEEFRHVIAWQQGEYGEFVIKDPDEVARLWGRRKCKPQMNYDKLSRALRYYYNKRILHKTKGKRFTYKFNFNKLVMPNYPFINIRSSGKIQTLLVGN
Summary of the method: as §1

GABPA = target: T4, GABPA (Homo sapiens, UniProt Q06546 1-454)
T4 sequence: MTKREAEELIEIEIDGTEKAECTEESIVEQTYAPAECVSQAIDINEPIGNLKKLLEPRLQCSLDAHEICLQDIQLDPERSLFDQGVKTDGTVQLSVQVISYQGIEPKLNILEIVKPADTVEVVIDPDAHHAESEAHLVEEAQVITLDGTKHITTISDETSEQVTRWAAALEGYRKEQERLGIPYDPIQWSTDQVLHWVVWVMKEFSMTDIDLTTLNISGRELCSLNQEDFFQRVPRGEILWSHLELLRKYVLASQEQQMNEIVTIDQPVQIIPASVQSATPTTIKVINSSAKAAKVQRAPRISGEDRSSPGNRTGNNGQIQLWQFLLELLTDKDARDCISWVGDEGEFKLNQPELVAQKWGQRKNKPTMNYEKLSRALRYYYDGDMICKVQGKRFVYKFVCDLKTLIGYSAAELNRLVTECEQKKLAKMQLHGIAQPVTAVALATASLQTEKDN
Summary of the method: as §1

ERG = target: T5, ERG (Homo sapiens, UniProt P11308 1-479)
T5 sequence: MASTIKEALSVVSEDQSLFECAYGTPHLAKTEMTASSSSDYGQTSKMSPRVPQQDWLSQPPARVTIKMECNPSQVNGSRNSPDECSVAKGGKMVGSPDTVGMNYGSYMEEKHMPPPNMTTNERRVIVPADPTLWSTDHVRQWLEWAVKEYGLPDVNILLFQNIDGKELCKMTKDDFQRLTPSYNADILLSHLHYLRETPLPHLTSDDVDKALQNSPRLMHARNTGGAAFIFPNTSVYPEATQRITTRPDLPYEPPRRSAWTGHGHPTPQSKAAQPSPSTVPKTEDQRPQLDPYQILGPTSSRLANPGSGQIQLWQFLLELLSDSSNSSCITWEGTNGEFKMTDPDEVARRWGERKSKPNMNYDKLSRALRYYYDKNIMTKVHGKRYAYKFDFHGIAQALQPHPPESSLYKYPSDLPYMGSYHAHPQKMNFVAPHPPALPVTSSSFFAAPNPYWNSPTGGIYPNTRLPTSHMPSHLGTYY
Summary of the method: as §1

EHF = target: T6, EHF (Homo sapiens, UniProt Q9NZC4 1-300)
T6 sequence: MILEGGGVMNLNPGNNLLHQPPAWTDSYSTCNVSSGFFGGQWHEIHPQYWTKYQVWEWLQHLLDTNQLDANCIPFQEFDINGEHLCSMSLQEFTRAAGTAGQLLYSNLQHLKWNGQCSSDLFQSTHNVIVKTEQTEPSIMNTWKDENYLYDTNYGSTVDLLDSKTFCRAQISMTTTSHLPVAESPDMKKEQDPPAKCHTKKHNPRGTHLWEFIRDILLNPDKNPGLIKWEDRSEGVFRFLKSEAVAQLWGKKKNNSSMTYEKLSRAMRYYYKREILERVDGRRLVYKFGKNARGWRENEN
Summary of the method: as §1

SPI1 = SPI1 (Homo sapiens, UniProt P17947 1-270)
Summary of the method: as §1

SPIB = SPIB (Homo sapiens, UniProt Q01892 1-262)
Summary of the method: as §1

ELK3 = target: T7, ELK3 (Homo sapiens, UniProt P41970 1-407)
T7 sequence: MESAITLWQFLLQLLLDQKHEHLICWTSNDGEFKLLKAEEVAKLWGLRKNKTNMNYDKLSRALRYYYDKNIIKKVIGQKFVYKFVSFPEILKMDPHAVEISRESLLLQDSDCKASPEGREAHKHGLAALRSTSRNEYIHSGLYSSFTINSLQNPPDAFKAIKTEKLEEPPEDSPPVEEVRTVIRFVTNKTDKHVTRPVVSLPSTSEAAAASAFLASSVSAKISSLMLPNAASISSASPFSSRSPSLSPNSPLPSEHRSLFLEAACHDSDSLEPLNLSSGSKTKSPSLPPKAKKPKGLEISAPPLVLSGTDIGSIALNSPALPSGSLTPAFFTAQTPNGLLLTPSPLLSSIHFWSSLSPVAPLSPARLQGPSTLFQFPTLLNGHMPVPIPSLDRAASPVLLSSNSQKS
Summary of the method: as §1

ELK4 = target: T8, ELK4 (Homo sapiens, UniProt P28324-2 1-405)
T8 sequence: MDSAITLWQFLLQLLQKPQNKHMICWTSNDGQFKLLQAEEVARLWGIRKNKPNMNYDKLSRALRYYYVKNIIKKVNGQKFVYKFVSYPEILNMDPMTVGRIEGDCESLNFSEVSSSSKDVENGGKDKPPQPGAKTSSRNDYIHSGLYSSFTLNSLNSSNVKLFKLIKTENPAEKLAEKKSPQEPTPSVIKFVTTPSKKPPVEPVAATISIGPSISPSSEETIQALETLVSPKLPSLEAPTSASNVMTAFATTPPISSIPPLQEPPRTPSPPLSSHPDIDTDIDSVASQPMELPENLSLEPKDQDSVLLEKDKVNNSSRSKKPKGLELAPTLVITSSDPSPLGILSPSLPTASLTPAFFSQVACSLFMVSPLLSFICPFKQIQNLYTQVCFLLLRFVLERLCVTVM
Summary of the method: as §1

ETV2 = target: T9, ETV2 (Homo sapiens, UniProt O00321 1-342)
T9 sequence: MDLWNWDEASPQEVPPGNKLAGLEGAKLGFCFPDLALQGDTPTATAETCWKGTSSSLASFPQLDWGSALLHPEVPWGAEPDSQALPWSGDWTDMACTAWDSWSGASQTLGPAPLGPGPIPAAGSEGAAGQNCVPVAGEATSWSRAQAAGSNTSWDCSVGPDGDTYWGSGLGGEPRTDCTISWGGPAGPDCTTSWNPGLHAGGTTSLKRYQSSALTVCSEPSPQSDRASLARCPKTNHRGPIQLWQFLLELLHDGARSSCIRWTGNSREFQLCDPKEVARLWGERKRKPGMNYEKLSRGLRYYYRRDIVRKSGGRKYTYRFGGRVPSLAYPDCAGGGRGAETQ
Summary of the method: as §1

ETV1 = ETV1 (Homo sapiens, UniProt P50549 1-477)
Summary of the method: as §1

ERF = target: T10, ERF (Homo sapiens, UniProt P50548 1-548)
T10 sequence: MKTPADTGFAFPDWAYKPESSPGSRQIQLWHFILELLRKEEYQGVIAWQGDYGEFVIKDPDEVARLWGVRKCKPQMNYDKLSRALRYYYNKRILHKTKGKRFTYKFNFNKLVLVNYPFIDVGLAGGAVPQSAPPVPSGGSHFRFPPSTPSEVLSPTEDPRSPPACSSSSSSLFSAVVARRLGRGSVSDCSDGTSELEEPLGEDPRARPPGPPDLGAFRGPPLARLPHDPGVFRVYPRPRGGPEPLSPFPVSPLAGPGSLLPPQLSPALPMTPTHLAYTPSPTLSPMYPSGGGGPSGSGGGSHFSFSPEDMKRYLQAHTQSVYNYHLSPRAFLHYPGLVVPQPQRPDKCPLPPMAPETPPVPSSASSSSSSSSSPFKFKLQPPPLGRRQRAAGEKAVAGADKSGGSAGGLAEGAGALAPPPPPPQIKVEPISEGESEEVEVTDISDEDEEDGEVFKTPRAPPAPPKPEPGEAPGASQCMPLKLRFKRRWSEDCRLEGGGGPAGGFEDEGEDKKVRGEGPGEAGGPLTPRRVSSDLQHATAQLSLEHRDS
Summary of the method: as §1

ETV3L = target: T11, ETV3L (Homo sapiens, UniProt Q6ZN32 1-361)
T11 sequence: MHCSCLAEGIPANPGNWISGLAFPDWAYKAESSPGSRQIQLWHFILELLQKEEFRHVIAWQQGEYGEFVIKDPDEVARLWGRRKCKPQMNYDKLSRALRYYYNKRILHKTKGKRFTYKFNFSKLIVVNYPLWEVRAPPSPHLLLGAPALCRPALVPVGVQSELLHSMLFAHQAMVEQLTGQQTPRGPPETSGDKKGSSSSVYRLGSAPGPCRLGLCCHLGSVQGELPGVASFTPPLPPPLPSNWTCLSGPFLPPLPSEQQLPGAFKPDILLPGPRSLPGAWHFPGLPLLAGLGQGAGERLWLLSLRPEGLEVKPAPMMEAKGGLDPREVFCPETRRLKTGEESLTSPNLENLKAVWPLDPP
Summary of the method: as §1

ETV6 = ETV6 (Homo sapiens, UniProt P41212 1-452)
Summary of the method: as §1

Sequence of ELF1 (P32519 whole entry): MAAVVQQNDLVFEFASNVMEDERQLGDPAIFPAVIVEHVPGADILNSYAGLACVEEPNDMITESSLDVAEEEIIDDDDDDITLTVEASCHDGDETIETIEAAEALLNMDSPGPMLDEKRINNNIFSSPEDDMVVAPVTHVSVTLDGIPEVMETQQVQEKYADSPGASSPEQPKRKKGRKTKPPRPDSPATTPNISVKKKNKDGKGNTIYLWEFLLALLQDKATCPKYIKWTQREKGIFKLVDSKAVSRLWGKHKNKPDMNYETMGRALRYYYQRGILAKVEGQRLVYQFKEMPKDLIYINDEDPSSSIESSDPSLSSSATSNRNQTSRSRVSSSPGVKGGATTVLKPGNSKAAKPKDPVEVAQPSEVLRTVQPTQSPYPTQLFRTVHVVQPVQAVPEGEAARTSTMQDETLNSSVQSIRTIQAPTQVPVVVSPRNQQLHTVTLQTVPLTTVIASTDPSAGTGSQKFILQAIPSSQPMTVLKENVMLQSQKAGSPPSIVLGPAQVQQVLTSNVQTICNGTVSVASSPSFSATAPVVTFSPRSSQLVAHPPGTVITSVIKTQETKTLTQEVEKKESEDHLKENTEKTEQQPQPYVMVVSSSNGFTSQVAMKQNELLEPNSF
Sequence of ETV1 (P50549 whole entry): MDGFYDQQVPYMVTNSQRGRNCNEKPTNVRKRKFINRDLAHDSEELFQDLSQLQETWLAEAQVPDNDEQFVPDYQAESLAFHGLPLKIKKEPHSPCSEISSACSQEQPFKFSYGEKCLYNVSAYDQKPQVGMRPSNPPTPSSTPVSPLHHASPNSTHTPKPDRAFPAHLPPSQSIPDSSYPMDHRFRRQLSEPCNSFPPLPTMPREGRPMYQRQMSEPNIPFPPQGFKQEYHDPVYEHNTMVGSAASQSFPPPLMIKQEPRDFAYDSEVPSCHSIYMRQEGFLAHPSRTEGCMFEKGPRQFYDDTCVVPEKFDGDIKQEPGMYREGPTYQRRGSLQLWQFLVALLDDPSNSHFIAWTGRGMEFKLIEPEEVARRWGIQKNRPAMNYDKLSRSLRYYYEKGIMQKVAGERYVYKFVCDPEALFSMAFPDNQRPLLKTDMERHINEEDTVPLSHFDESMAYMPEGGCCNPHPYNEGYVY
Sequence of ETV6 (P41212 whole entry): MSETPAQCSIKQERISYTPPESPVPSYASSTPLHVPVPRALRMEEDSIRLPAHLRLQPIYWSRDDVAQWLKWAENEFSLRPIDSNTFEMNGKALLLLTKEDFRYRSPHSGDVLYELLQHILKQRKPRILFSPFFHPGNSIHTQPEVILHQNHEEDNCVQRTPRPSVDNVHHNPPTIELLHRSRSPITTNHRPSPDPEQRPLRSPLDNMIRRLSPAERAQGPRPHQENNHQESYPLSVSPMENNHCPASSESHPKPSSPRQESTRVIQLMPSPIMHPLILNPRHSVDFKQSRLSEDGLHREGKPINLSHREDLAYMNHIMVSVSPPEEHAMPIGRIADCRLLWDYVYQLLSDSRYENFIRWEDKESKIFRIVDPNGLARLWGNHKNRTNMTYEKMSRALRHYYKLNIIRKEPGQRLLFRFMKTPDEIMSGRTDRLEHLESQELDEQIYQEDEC
Sequence of SPIB (Q01892 whole entry): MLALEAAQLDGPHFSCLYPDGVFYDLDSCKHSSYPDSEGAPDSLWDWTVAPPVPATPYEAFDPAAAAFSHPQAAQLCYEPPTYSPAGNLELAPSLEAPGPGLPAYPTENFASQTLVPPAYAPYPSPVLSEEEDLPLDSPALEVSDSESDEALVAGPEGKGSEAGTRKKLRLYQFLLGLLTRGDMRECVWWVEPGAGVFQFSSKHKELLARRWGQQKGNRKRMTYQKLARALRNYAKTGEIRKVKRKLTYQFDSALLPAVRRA

| Sequence | binding signal (FLI1) | binding signal (ELF1) | binding signal (ETV7) | binding signal (ETV3) | binding signal (GABPA) | binding signal (ERG) | binding signal (EHF) | binding signal (SPI1) | binding signal (SPIB) | binding signal (ELK3) | binding signal (ELK4) | binding signal (ETV2) | binding signal (ETV1) | binding signal (ERF) | binding signal (ETV3L) | binding signal (ETV6) |
| --- | --- | --- | --- | --- | --- | --- | --- | --- | --- | --- | --- | --- | --- | --- | --- | --- |
| GTCCAA | 1.03 fold enrichment (6-mer frequency, TF over GST control) | 1.03 fold enrichment (6-mer frequency, TF over GST control) | 1.01 fold enrichment (6-mer frequency, TF over GST control) | 1.04 fold enrichment (6-mer frequency, TF over GST control) |  |  |  |  |  |  |  |  |  |  |  |  |
| CCTGGC | 1.03 fold enrichment (6-mer frequency, TF over GST control) | 1.07 fold enrichment (6-mer frequency, TF over GST control) |  | 1.01 fold enrichment (6-mer frequency, TF over GST control) | 1.1 fold enrichment (6-mer frequency, TF over GST control) | 1.15 fold enrichment (6-mer frequency, TF over GST control) | 1.04 fold enrichment (6-mer frequency, TF over GST control) | 1.05 fold enrichment (6-mer frequency, TF over GST control) | 1.03 fold enrichment (6-mer frequency, TF over GST control) | 1.06 fold enrichment (6-mer frequency, TF over GST control) | 1.13 fold enrichment (6-mer frequency, TF over GST control) | 1.27 fold enrichment (6-mer frequency, TF over GST control) | 1.04 fold enrichment (6-mer frequency, TF over GST control) | 1.03 fold enrichment (6-mer frequency, TF over GST control) | 1.08 fold enrichment (6-mer frequency, TF over GST control) | 1.08 fold enrichment (6-mer frequency, TF over GST control) |
